The text below walks through data of PubChem BioAssay AID1159506 (National Center for Advancing Translational Sciences (NCATS), 2015).

Over roughly 59,000 sequences, the read-out has its median near -0.00055; the lowest 2% begin near -2. Only a selection was taken, and the lowest values are over-represented in it overall.

The test is described as follows: Identification of proteins required for the processing of the EWS-FLI1 nascent transcript.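 Also: robust z of luciferase light less the median z of siRNAs with the same seed.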 The note with it: TC32 Ewing sarcoma NR0B1-luc vs CMV-luc (EWS-FLI1 target promoter against control promoter), 48 h; screened at 20 nM (by protocol). The gist of the method:
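Genome-wide siRNA screen (Ambion v4.1, three siRNAs per gene, 20 nM final, RNAiMax) in Ewing sarcoma TC32 cells carrying NR0B1-promoter or CMV-promoter luciferase; OneGlo luciferase read 48 h post-transfection. Data normalized, z-score-MAD transformed and seed-adjusted.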
The sequence UGUGGGAAAGCAGGUAUCU against ZNF815P came in with a seed-corrected z-score of -1.11.
The sequence UGUUUCUACCCUUUGCUCC against FAM174B showed a seed-corrected z-score of -0.127.
UUCUUAGCCGCGAUGGUCU against DES showed a seed-corrected z-score of 0.351.
On to UUUCUUAGAUGAGACAUUG against EBLN2, for which the seed-corrected z-score is -12.2.
As for UAAAGGGUUGUGGGAAAUG against LRRC30, the figure is -1.26; as for UCCGGAAGUACUGUCGAAG against PPP2R1A, -0.186; as for UGCCGAGAAGUUUGGCUCC against TPBGL, -0.407.
The sequence UCCACGAAUAGCAAUAUGC against KIDINS220 displayed a seed-corrected z-score of -1.19.
For UUUCUGUAGGCUUUUCUGG against DPCR1 the value was -0.53; for UUGGUGGAUAUACUCAAUC against EXO5, -2.07.
Take ACCUUGAUGGUUUUUGAUG against LOC649294: the seed-corrected z-score was found to be 0.0918.
The sequence UACCGAUUUGGUAAUAUCG against LY75 came in with a seed-corrected z-score of -0.557.
In turn, UAACGUAUAGCUACAACUC against MED23 came in with a seed-corrected z-score of 0.49.
AUAAGAUACCUCUCUAUUC against NXPE1 returned a seed-corrected z-score of -3.1.
For UUCUAUGCAAUCCAAAACC against DGKB the value was 0.554; for UAUGGGUUUGUUAAAAGGC against FUT6, -0.26; for UUUUCCACAACCGUAGUCA against GOLGA8G, 0.524.
In turn, UUCAUUAGCACAUAAGCGG against HENMT1 displayed a seed-corrected z-score of 0.665.
In turn, UGUGUGAGCAUGAAGCGAG against SSNA1 had a seed-corrected z-score of 0.0225.
For UAAGUCAGGAUAUUCGCUC against CRELD2 the value was -1.22.
For UAAGUUGACAGGCUGUCCA against NXPH3 the value was -2.06.
For UUGGUGCACAGCCUGGUAC against TSPAN32 the value was -0.435.
Take UUGGUAGGCAUCGUAGUAG against CLDN2: the seed-corrected z-score was 0.894.
AACGGUAGAAGCUGCAUGC against NOP58: the seed-corrected z-score was -1.46.
UGGACUCCUACAUUACUGC against EFCAB13 yielded a seed-corrected z-score of 0.0128.
As for UCAUGAUCUAUGUAGCCCG against ODF3L1, the figure is -2.53.
In the case of UUGAGUGCAACUUCAAGUC against OPTN, the seed-corrected z-score was found to be 2.17.
Regarding UCAUAGUCCACGAGUUUCC against BIN2, the seed-corrected z-score is 0.142.
For AAUUUUAUCACCCAGAAAC against FCGR2B the value was 0.134; for AAUUCCAUGAGGGCCUUCC against CDKN2AIPNLP1, -2.53; for AAGCUUUAUACUUUCCACC against OR7G3, -0.496.
For the sequence UUGACUGUCACUGAGGUAG against SDK2, the seed-corrected z-score turned out to be -0.0428.
As to AAAGUGUCUAGCCCUAUGG against MESP1, the seed-corrected z-score is 0.768.
As for UCACAGAUGCCUGUAAAUG against TSACC, the figure is -0.571.
For UUUGUGAUCUUGGUGAGGU against SHBG the value was -0.0288.
UAAUUGAGGGAGCAAAGGC against FAM53A yielded a seed-corrected z-score of -0.541.
UGUUGUCAAAGAGUGAUUC against SLC2A13 had a seed-corrected z-score of -2.46.
For UAUUCGUUAUCAAAUUGUG against TMOD3 the value was 0.393; for UACGUUAAAAGGCAGGACA against CDKN2A, -0.998.
Regarding UCAGGGCAUAGAUAAGUGG against OR10W1, the seed-corrected z-score was -2.86.
Regarding UUCGAUCACCAUAUACUCC against KCNA3, the seed-corrected z-score was 0.36.
In turn, UCGGUUGAAACAUUUGUGG against IPO11 yielded a seed-corrected z-score of 0.941.
UCCUUUAACGGGAUCUUGU against PI3: the seed-corrected z-score was 0.267.
Regarding UUAAAUACAGCUCCUGUUA against AQP11, the seed-corrected z-score is 0.0289.
Sequence AACUCUGCGAACACGGCCU against AQP5 had a seed-corrected z-score of -2.17.
As for AAGCUUUUUAUUGGAGUUC against ZNF852, the seed-corrected z-score stood at 1.01.
With ACCGUUAAAACAAGCUUCG against NBAS, the seed-corrected z-score was 0.0519.
UUCUUUGCACGAAUGUCCG against PRPF6 showed a seed-corrected z-score of -1.74.
For UCUUGGAACAGGAUCUUCU against TAOK2 the value was -0.173.
For UUUCGUCAACAGUUCAAUC against USP34, the seed-corrected z-score is -0.287.
For UUUCAUCUCACCUUUAUUG against RPL23P5 the value was -2.17.
Regarding UGAUGAUCUACACUGAUUC against FAM91A1, the seed-corrected z-score was -2.35.
UAUCUCCUCAGCUAAUUCG against SLC17A8: the seed-corrected z-score was 0.0229.
For AACGGGAACACCGACAACA against OPRL1 the value was -0.00815.
As for UGCUCGAAAACAACCUUCU against TPI1, the figure is 0.853.
As for UUGUAGUUCAGCUGGUUGU against SPATA2, the figure is -2.04.
ACAGUAUCCUCAGAUGUCC against SHROOM2 gave a seed-corrected z-score of 0.0618.
UCAUUUCUAAGACCGCAUG against HNRNPUL1 yielded a seed-corrected z-score of -0.605.
The sequence UCUUGACUGACUUUCUUCU against FAM173B yielded a seed-corrected z-score of -2.2.
As for UUCGCAAUGUUGGUUCACC against TEX15, the figure is -0.211; as for UUGGGAGCGAUAACACGAC against C19orf53, -0.418; as for ACUGGAAUAAGACCGGCUG against EMCN, -0.0798.
For AACAUAGCUAAAGUUGUUG against SLC16A5 the value was -3.24.
With UCAGCUAACAAAGAGUCGC against STAG3, the seed-corrected z-score is 0.617.
Regarding UAAUCUCCUUCUUUAGGUC against CNOT3, the seed-corrected z-score came to 1.42.
As for UUUAUGGAUCUAAUUGUCG against CBWD1, the figure is 0.289; as for UAAGGUUAGGUUAGGAAUG against SH3BGRL3, -0.0213; as for UACAUAGCUGCAUAGACAC against PLPPR5, -2.18.
For UGAGAUUUGAUGAUUCUGC against OR7E24 the value was 0.344; for UAUUCUUAUCUGUAAUCCC against LOC646736, -0.205.
For UGCAUUUGAAGACUCACUC against HMG20A the value was 0.87; for AAAGUACUCCGUAUUUCCC against SLC35D2, -1.42; for ACAUCACAAAGUAUUAAUC against LOC643855, 0.14.
As for UCAGGUGGUAGGGAGGUUG against UBE2L6, the seed-corrected z-score is -2.37.
As for UGAGUAGAUGAUCUUGUCG against GNA11, the figure is 0.913; as for UUGGUGUCCGGAGAGGUGU against IRF3, -0.0987; as for UCGCUGAUCAGCAUGACCU against ITFG2, -0.4.
For UUUCUUCCUGUGCACGUCA against OXCT2 the value was -0.277.
As for UCGAUGUACACUUUGAGGC against B3GNT8, the figure is 0.222; as for AAAUGUGCUCAAACUGUCU against ARL14, -0.125.
On to UGCAUUCCGGCUGUGAUCG against LINC00152, for which the seed-corrected z-score amounted to -0.804.
For UAUAGCUGAAUGGUCAUUG against KRTAP3-3 the value was -3.04.
UUAGAUCUUGAAAGAGUUC against ETV1 showed a seed-corrected z-score of -0.0727.
As for AUUCUCACCAGACAUCCUG against KRT74, the figure is 1.12.
For AUACGAUAAGCAGAGGAGG against GLT8D1 the value was -0.112.
For UUCUGAUUCUGCUUGUUGG against MPRIP the value was -2.12; for AUUGGUAGAACAAAGUUCC against PRELID3A, 0.478.
UAGGCAAACAUGCACCUGG against POLG displayed a seed-corrected z-score of -0.765.
For CACGUGGCUAUUGUGGAAC against COX6A2 the value was -1.45; for UUUGCUACAGAAUUGCUUG against ANAPC16, -1.17; for AUGGUUCAAACAUAGGAUG against WNK1, -2.09.
As for UUGCGCUCUAGUUCCAGGC against PRPH, the figure is -0.44; as for UAAACUUCCCUUUAAAAAC against IRF8, -0.00875; as for UUUGCAAUGACACGAAGCC against APOL4, 0.249.
For AAACUGCUUCCGGACAUUG against ACAD8 the value was -1.71; for UUGGGUAUUGUUCUUGACU against SNRPD2, -2.58; for AAACUGGUUGGAGUUGUUG against ITGB2, 0.512.
In turn, UUAUCUAUAACAGAGUAUG against DCBLD2 returned a seed-corrected z-score of 0.479.
For AUGGUGGUAAUUACGCUGC against SLCO5A1 the value was -0.993.
As for UUGGAGUUCAGGAUCCUCU against MYO19, the figure is 0.563.
For UCAUCGUCUACUUCCAUUG against BPTF the value was -1.63; for UUGUUGUAAAGCACGAUGU against CHRNB4, -0.439; for UAUAACAGCAGUAUCUGUC against TMEM215, 0.183.
Sequence UGAGGUUAAAGAAGGUGAC against HRH3 displayed a seed-corrected z-score of -0.214.
For UAUUUCACGUCGAUAGAGC against TMEM106B the value was -2.63; for AAUCGGAUUUUGUUGAGUC against SOWAHC, -0.193.
For UAUUUGAAGCUCCAGGGUG against FBXL15 the value was 0.429; for UUAGCUUCCUCCAAAAUGC against LOC342293, 1.1.
For AUCCGGAUCAUCGAGUCUG against ATP1B4 the value was -0.782.
UAGAGGAUAAUGUUCUCGG against ABHD17C came in with a seed-corrected z-score of -12.1.
As for UUAGUUCCAUUUCCUACUC against TEX38, the figure is -0.404; as for UGGUCUUAAAAUUAGAGUG against CALR3, -2.01.
AAAGUGAACAUCGGGUCCC against LILRA4 showed a seed-corrected z-score of -0.351.
Sequence AAACUUCCUAUUAUCGACC against SPRED2 registered a seed-corrected z-score of -0.704.
As for UAAAUGACAGAAGCCGUUG against SUCLG1, the figure is -0.0373; as for UAAUGUAACUACUUCCAUC against TM2D1, -0.144.
Sequence UAAGAAAAUAGGGAGGCCG against H1F0 displayed a seed-corrected z-score of 0.96.
For UCAUGUUCAACCCAAACUC against ANKMY1 the value was -4.15.
For UUUCCUUUGGUUGUUAAUG against FDX1 the value was -0.575; for UAUAAGUAAGCCUAGCUUG against C16orf54, 0.684; for UUCUUUUGACUCUUAGUCC against CLEC4C, -2.28.
As for AAUGGACCUAGAUUUCAGG against C16orf59, the figure is 1.27; as for UUCGGCACCAUUCACAGAG against FAM57A, 0.0703; as for UGGGAUGAGAGACUCCUCC against C6orf25, -0.121.
As for UUAUCUAUCACCCAAGCAG against RTN4IP1, the seed-corrected z-score was -0.598.
As for UUUCAUGCACCAACGGAUC against ABHD2, the figure is -2.24; as for AGAGUUGUUGUCAUCUUCC against CACNA1S, -0.313; as for UUAUUGUUCUUUCGGAUCC against SELP, 0.564.
As for UUCGUUAUCAAUGCAGUAG against TUBB4B, the figure is -1.5; as for UUCGUUAGUUGUUCUAGGC against RB1CC1, -2.96; as for UUUCUUAUUGUUGCGGCAG against SNRPD2, -2.78.
As for UACUCUUAAAGUGAUGUUA against PPP1R1C, the figure is 0.297.
For UUGUCUAGAAGAAUUGUCG against TTC3, the seed-corrected z-score was -0.75.
